Data reported in PubChem BioAssay (NCATS).
Inconclusive results are not listed. A call without a number means that no potency is given here. The source made the active and inactive calls. Calls follow the shape of the dose curve; as a rule, active = well fitted curve in the direction sought with a large enough effect; inconclusive = small, poorly fitted or top-dose-only effect, or another doubt; inactive = no such curve, though single readings can be large; an effect the other way counts as inactive or inconclusive.

Columns and labels:
[1] = target: Aldehyde dehydrogenase, mitochondrial (Homo sapiens) (UniProt P05091); assay: qHTS for Inhibitors of the Aldehyde Dehydrogenase Family (ALDH2) Primary screen (AID 2061308); also: nearly all actives have a fitted effect of over 55% in size
[2] = target: Retinaldehyde dehydrogenase 3 (Homo sapiens) (UniProt P47895); assay: qHTS for Inhibitors of the Aldehyde Dehydrogenase Family (ALDH1A3) Primary screen (AID 2061315)

| Compound | Potency [1] | Potency [2] |
| --- | --- | --- |
| COCCNc1cc2c(cc1[S+](=O)([O-])Nc1ccc(C)c(C)c1)CCC(=O)N2 | inactive | inactive |
| COc1ccc(C2=Nn3c(nnc3-c3ccc(OC)c(OC)c3)SC2)cc1 | inactive | inactive |
| Cc1cnccc1-c1nc(Nc2ccc(F)c(F)c2)c2ccccc2n1 | inactive | inactive |
| C=C1C(=O)O[C@@H]2[C@H]1CC[C@H](C)[C@]1(CCC(=O)O1)C2(C)O (some centres not stated) | inactive | inactive |
| Cc1ccc(S(=O)(=O)Nc2ccc(C)cc2C(=O)Nc2nc(-c3ccccc3)cs2)cc1 | inactive | inactive |
| Cc1ccc(OCCn2c(CCNC(=O)c3cccc(F)c3)nc3ccccc32)cc1 | inactive | inactive |
| O=C(N[C@H]1CCCc2c1cnn2-c1ccc(F)cc1F)c1ccccn1 | inactive | inactive |
| O=C(Nc1nnc(-c2ccco2)o1)c1ccc(Cl)c(Cl)c1 | inactive | inactive |
| COc1ccc(-c2ccc3ncnc(NCCc4cnc[nH]4)c3c2)cc1OC | inactive | inactive |
| CCOc1ccc(CCNC(=O)c2cc3sccc3n2Cc2ccc(Cl)c(F)c2)cc1OCC | inactive | inactive |
| FC(F)(F)c1cccc(N2CCN(C(=S)Nc3ncnc4ccccc34)CC2)c1 | inactive | inactive |
| O=C(O)c1ccc2c(c1)C(=O)N([C@H](Cc1ccc(O)cc1)C(=O)O)C2=O | inactive | inactive |
| Cc1nc(N2CCOCC2)c2nc(-c3ccccc3)n(C(C)CN(C)C)c2n1 (configuration not stated) | inactive | inactive |
| COc1cccc(C2c3c(ncn(-c4cccc(Cl)c4)c3=N)Oc3ccc4ccccc4c32)c1 (configuration not stated) | inactive | inactive |
| COC(=O)c1ccc2nc(NC3=NC(c4[nH]ncc4Cl)C4=C(CCCC4=O)N3)oc2c1 (configuration not stated) | inactive | inactive |
| Cc1ccccc1C(=O)N1CCc2cc(-n3cc(NC(=O)Cc4ccccc4)cn3)ccc21 | inactive | inactive |
| O=C([C@H](Cc1ccc(O[S+](=O)([O-])c2cccc3cccnc23)cc1)N[S+](=O)([O-])c1cccnc1)N1CCN(c2ccccc2)CC1 | inactive | inactive |
| O=C(O)c1ccc2c(c1)C(=O)N([C@H](Cc1ccc(C(F)(F)F)cc1)C(=O)O)C2=O | inactive | inactive |
| O=C(O)c1ccc(O)c2ncc(N3CCCCC3)cc12 | inactive | inactive |
| Cc1ccc(S(=O)(=O)Nc2cnccc2C(=O)Nc2ccc(C#N)cc2)cc1 | inactive | inactive |
| Cc1ccc(CCCn2c(CCNC(=O)C3CCCCC3)nc3ccccc32)cc1 | inactive | inactive |
